Laboratory results published in paper PMC7819943, “Rice protein-binding microarrays: a tool to detect cis-acting elements near promoter regions in rice”.
Whole data set: some 35,000 sequences, median “fluorescence intensity (a.u.)” near 10,000, cut for the highest 2% near 52,000. For the sample, the highest values were picked, then their nearest neighbours and some sequences at random.

The sequences below were run against T1, OsWOX13 (Oryza sativa, UniProt Q5QMM3 1-267) (assay: protein-binding microarray (RPBM); PBS, 2% BSA, 51.3 ng/ul salmon testes DNA, 50 uM zinc acetate, 200 nM TF, 25 C, 1 h; high values mean tight binding). Conditions: protein: recombinant; tags: N-terminal polyhistidine and DsRed monomer fusion (pET32a); label: CyDye5-dUTP incorporated in the synthesized complementary strand; 3' TTTTT single-stranded linker to array surface; dsDNA, one strand shown.
T1 sequence: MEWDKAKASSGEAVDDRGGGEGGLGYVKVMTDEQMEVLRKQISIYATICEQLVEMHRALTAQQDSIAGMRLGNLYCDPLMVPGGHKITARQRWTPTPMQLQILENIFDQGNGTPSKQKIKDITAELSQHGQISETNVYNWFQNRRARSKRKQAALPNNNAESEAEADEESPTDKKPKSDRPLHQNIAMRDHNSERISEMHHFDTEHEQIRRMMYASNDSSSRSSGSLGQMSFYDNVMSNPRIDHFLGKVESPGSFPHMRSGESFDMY
How it was run: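 Using Ni–NTA, transcription factors fused N-terminally to polyhistidine and DsRed were purified after expression in E. coli BL21-CodonPlus. These were incubated at 200 nM with a blocked, double-stranded custom Agilent array for 1 h at 25 °C in a buffer containing 50 µM zinc acetate, and the array was washed. The binding signal is per-feature fluorescence intensity (arbitrary units) on an Axon 4000B scanner.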

Sequence	binding signal
ATGAATTAGATTAGATGTATATTTGAGGGAGTTAAAGTGGCGGAGTCACCTAGTGCAG	20800 fluorescence intensity (a.u.)
AATAAATCTATAATTTTATGATATTATGACTTAAATCTATCGGAGTCACCTAGTGCAG	4790 fluorescence intensity (a.u.)
ATAAACTGGAACAGAAGGCCAGGCGGAAATAAACTGGACACGGAGTCACCTAGTGCAG	6490 fluorescence intensity (a.u.)
GGATAAAATTTAAATTGTACCAGTTTACGACGAATTACATCGGAGTCACCTAGTGCAG	8600 fluorescence intensity (a.u.)
TTGAGCCTAATTACGCCATGATTTGACAATGTGATGCTACCGGAGTCACCTAGTGCAG	40200 fluorescence intensity (a.u.)
TATTTTGCTTAAATGGCTGATTAGTCAAAGCATTTGGCCACGGAGTCACCTAGTGCAG	4720 fluorescence intensity (a.u.)
TAACGGATTGATACATCTGGTTACAAATGTGCACTACATACGGAGTCACCTAGTGCAG	3880 fluorescence intensity (a.u.)
CGAGATTGATTAGGACTCGGAATCGATCGGAGTCGGAGTACGGAGTCACCTAGTGCAG	54800 fluorescence intensity (a.u.)
TAGGATTTGACCATAGTAAATTAATTTGGAGGAATTGTTTCGGAGTCACCTAGTGCAG	3990 fluorescence intensity (a.u.)
AGTGATTATTTATTGGAGTACGATTGAGACCCTTGGTACGCGGAGTCACCTAGTGCAG	33400 fluorescence intensity (a.u.)
TGTTGGTGCTGTGATTAATTGGTAATCTGCTTTTACAAGCCGGAGTCACCTAGTGCAG	19800 fluorescence intensity (a.u.)
ACAAATTGAGTGTTATAGTGAGATGGCATCGGAGATGAGCCGGAGTCACCTAGTGCAG	32400 fluorescence intensity (a.u.)
TCATGAAATTAATAGGATGCCACGTCGACTTGGTTGTTCCCGGAGTCACCTAGTGCAG	3510 fluorescence intensity (a.u.)
CCCAGTCAATCTCCCCATCTCCTCGGCCTCGGCAATAGTACGGAGTCACCTAGTGCAG	7200 fluorescence intensity (a.u.)
GAGATAAATGATCAACTAGTCCGTGAATTTGACACCGATGCGGAGTCACCTAGTGCAG	7110 fluorescence intensity (a.u.)
CTACTGATTGTATTGATTGGGTAGCTGGATTGAAGTTAATCGGAGTCACCTAGTGCAG	57000 fluorescence intensity (a.u.)
TTTAATTAATTTGTTAAATTTTCTGATCGGAATGAGCGGTCGGAGTCACCTAGTGCAG	63700 fluorescence intensity (a.u.)
CTGAAACTGATTGAACTTTTGTCCATTTTCAGATCGTGTACGGAGTCACCTAGTGCAG	49400 fluorescence intensity (a.u.)
CATGGTCAATCTACTCGTTAACGTACATTCACGGTTATTTCGGAGTCACCTAGTGCAG	9160 fluorescence intensity (a.u.)
TCTGATTAATTTGACGGCCACAAAATACTTAGTTTGGCAACGGAGTCACCTAGTGCAG	65000 fluorescence intensity (a.u.)
TTAAATAAATTACTTTTAAATTAATAAAATGTTTGAATATCGGAGTCACCTAGTGCAG	5500 fluorescence intensity (a.u.)
TTCAATTGATGTTCTTGCTTGCAAGTTGCAACGAGATTTGCGGAGTCACCTAGTGCAG	7920 fluorescence intensity (a.u.)
GTTACCTATTAATTAATAGGAAGATGATATAAATAGTTTACGGAGTCACCTAGTGCAG	19400 fluorescence intensity (a.u.)
TATTTTCAATTATAGGTCTAATTGTTTTATTTAGGTGATTCGGAGTCACCTAGTGCAG	20500 fluorescence intensity (a.u.)
GTGATGAGTGATGACCCGGAGAATGAGAGAGGCGACTGTGCGGAGTCACCTAGTGCAG	3800 fluorescence intensity (a.u.)
CTTAATTAATATAATCGGCAGGAGCTCACTGTTTGTTAACCGGAGTCACCTAGTGCAG	52800 fluorescence intensity (a.u.)
CGTCTAATTAAGCGTAGACGATCTGATTCGCTAGCTCGCACGGAGTCACCTAGTGCAG	10600 fluorescence intensity (a.u.)

Sequence	binding signal
TAGGCCCACTAATTAGGCCCATCCAACACGCCGTCCGACGCGGAGTCACCTAGTGCAG	4020 fluorescence intensity (a.u.)
TGCGTGATTGTTGGGATTATTTTATTAATTGATCCAATGGCGGAGTCACCTAGTGCAG	57200 fluorescence intensity (a.u.)
TTTAATTGATTTTGTTTAGAATTTGAGGACATGATCCACGCGGAGTCACCTAGTGCAG	62900 fluorescence intensity (a.u.)
ATAAATTTATAGGTAAAACTTTTATATAGATGTTCTTGGTCGGAGTCACCTAGTGCAG	15300 fluorescence intensity (a.u.)
TCTGATTGGTACATGCTCACCTGGTTGGCTGGTTCTTCAGCGGAGTCACCTAGTGCAG	53800 fluorescence intensity (a.u.)
TAAATTATTTTCTATTTATAAATATGTCGTTTGCCTTATTCGGAGTCACCTAGTGCAG	4180 fluorescence intensity (a.u.)
ACTAGCTAACTAAATTTGAAAGAGACTAGCTAGCTGCTTGCGGAGTCACCTAGTGCAG	6300 fluorescence intensity (a.u.)
TAGTCGTGTCAATTTGGAAAATTGGAAAGCCGTGGGGAGACGGAGTCACCTAGTGCAG	11400 fluorescence intensity (a.u.)
TTTTGATTGATAAGTATAACCATGTATAAGCGAAACAATGCGGAGTCACCTAGTGCAG	64500 fluorescence intensity (a.u.)
TAATCATGTTAAATTGATGTTATTAGATTTATCATTAAACCGGAGTCACCTAGTGCAG	14900 fluorescence intensity (a.u.)
CGACTGGATTGAAGCATTTTCTGCCTAGCTGTCTGTCTCTCGGAGTCACCTAGTGCAG	10100 fluorescence intensity (a.u.)
TTATATTAATTGATGGTCATTATTGTTGGAGATTATATTGCGGAGTCACCTAGTGCAG	60800 fluorescence intensity (a.u.)
TGGAACATTGTTGATTGGCGAGCTGGCACGCATGCTAGGTCGGAGTCACCTAGTGCAG	18600 fluorescence intensity (a.u.)
AAAGGGTTAATTTGTCAAATTTTCGGGCTTTAGTGAAAAGCGGAGTCACCTAGTGCAG	12700 fluorescence intensity (a.u.)
TTAGTGCTTAAATGATTAATCTATGGTCTAAATTATCTTTCGGAGTCACCTAGTGCAG	7610 fluorescence intensity (a.u.)
GCCGGGAGGGAGGGAGGGAGGGAGGGAGGGAGACCCCGCACGGAGTCACCTAGTGCAG	9960 fluorescence intensity (a.u.)
CAGATCAATTTATCGAGATTGATCAAAAGCAAGATGATGCCGGAGTCACCTAGTGCAG	35000 fluorescence intensity (a.u.)
ATAAATAGTAATTGACATTAAGAATGGGACCCACACTCTACGGAGTCACCTAGTGCAG	53000 fluorescence intensity (a.u.)
TTACTAGATTTATCATTAAACATACTATCATAATATGCAACGGAGTCACCTAGTGCAG	6040 fluorescence intensity (a.u.)
GCAAATTAATTAACTAATTAATTAAACACCCAACTAATCTCGGAGTCACCTAGTGCAG	63700 fluorescence intensity (a.u.)
AATTTGAATTTTGTTAAGTTAAATTTGATGAACTGGGGCCCGGAGTCACCTAGTGCAG	5490 fluorescence intensity (a.u.)
CTTAACAACTGAACTGATTGAGACAGTAGATGAAATGGAACGGAGTCACCTAGTGCAG	21400 fluorescence intensity (a.u.)
TTATTAATTCCATAATCAGAACTTTGATGTGATATAACCTCGGAGTCACCTAGTGCAG	9130 fluorescence intensity (a.u.)
TGAAATTGGAATGATGTGAAGGAAAAGTTGGAAGTTTGTGCGGAGTCACCTAGTGCAG	20700 fluorescence intensity (a.u.)
TACCATGATTGGGCTGCAACTAAATTGACAGGTCAGCCATCGGAGTCACCTAGTGCAG	60400 fluorescence intensity (a.u.)
TACTGATGAGCCACTGACGGGTGGGGCCAGTTGACTGACACGGAGTCACCTAGTGCAG	6930 fluorescence intensity (a.u.)
GCACCTTTCAAATTCATCTGATTTATGCATTCTTCTGTAACGGAGTCACCTAGTGCAG	3340 fluorescence intensity (a.u.)
